TSHR antagonist – Antagonists of the Thyroid Stimulating Hormone Receptor: HTS campaign. activity change, negative = inhibition, % at 11.5 µM. Thyrotropin receptor (Homo sapiens), P16473. 330,000 compounds, 0.2% hits. TSHR-expressing cells, TSH-stimulated cAMP HTRF, 2 h; hits give low values;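 active = activity change below a set negative limit, meaning inhibition stronger than a set level, cut at about -70% in these data; inconclusive = activity change between two set negative limits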; note: % is set by controls: 0 for no effect and ±100 for the full control effect
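TSHR-expressing cells were treated with compounds, then stimulated with TSH at EC80 (4nM final) for 2 hours at 37 deg C. Cellular cAMP was measured by HTRF competition between lysate cAMP and cAMP-d2 for a cryptate-labelled anti-cAMP antibody.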
TRb SRC2 PPI – qHTS for Inhibitors of the Interaction of Thyroid Hormone Receptor and Steroid Receptor Coregulator 2. Thyroid hormone receptor beta (Homo sapiens), P10828. TRbeta-SRC2 peptide binding, fluorescence polarization; receptor liganded with 1 µM T3. Potency, µM (series often up to 106 µM), for inactives: top-dose activity change, negative = inhibition, most hits filed as inhibitors. 280,000 compounds, 0.065% hits; active = well fitted curve in the direction sought with a large enough effect; inconclusive = small, poorly fitted or top-dose-only effect, or another doubt; inactive = no such curve, though single readings can be large; an effect the other way counts as inactive or inconclusive;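 note: potency is the fitted concentration of half-maximal effect; plate controls were bound peptide for no effect and peptide without receptor for full effect; nearly all actives have a fitted effect of over 50% in size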
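Read-out is fluorescence polarization (555 nm excitation, 632 nm emission) of a Texas Red SRC2 coactivator peptide; loss of signal reflects blocked binding to human TRb ligand-binding domain in the presence of 1 uM T3.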
TCR activator – Activators of T cell receptors: qHTS campaign; primary human leukocytes, anti-CD3, IL-2 HTRF, 48 h; Potency, µM (series often up to 9.22 µM), inactives show at the highest dose activation of IL-2 secretion, most hits filed as activators; 330,000 tested, under 10 active; active = well fitted curve in the direction sought with a large enough effect; inconclusive = small, poorly fitted or top-dose-only effect, or another doubt; inactive = no such curve, though single readings can be large; an effect the other way counts as inactive or inconclusive; note: % of control where 0% means no effect
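1) Mix primary human leukocytes, a-CD3 beads and compound. 2) Incubate 48 hr. 3) Add HTRF IL-2 reagents (a-IL-2-K, a-IL-2-d2).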
TexasRed fluor – Total Fluorescence Counterscreen for Inhibitors of the Interaction of Thyroid Hormone Receptor and Steroid Receptor Coregulator 2 | TRb/SRC2 Texas Red total fluorescence interference | 280,000 compounds, 0.29% hits | Potency, µM (series often up to 106 µM), for inactives: at the highest dose fluorescence change, negative = quenching; active = well fitted curve in either direction with a large enough effect; inconclusive = small, poorly fitted or top-dose-only effect; note: potency is the fitted concentration of half-maximal effect; % is set by controls: 0 for no effect and ±100 for the full control effect
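Human TRb ligand-binding domain at 0.6 uM with 20 nM Texas Red SRC2 peptide in Tris buffer containing 1 uM T3 and 5% DMSO, incubated with compound 5 h at ambient temperature. Total fluorescence (555/632 nm) calculated as parallel + 2 × perpendicular.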
Coupling enz – qHTS Assay for Inhibitors of Fructose-1,6-bisphosphate Aldolase from Giardia Lamblia: Coupling assay counterscreen | coupling enzyme system counterscreen, AmpLite Red fluorescence | activity change, negative = inhibition, % at 58.2 µM, hits read low | 290,000 compounds, 0.67% hits | AID 2472, 2010; in the data active = activity change below about -30%; note: % is set by controls: 0 for no effect and ±100 for the full control effect
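Counterscreen lacking aldolase: glyceraldehyde-3-phosphate coupling-enzyme reagent preincubated 10 min at RT with compound (at 57.5 uM final), then substrate/coupling system with AmpLite Red added; fluorescence read at 525/598 nm after 20 min RT.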
NPSR antagonist – qHTS Assay for Antagonists of the Neuropeptide S Receptor: cAMP Signal Transduction; Q6W5P4; CHO-NPSR cells, cAMP TR-FRET, antagonist mode; Potency, µM (top dose mostly 38.3 µM), inactives show at the top dose activity change, negative = inhibition, hits mostly inhibitors; 220,000 compounds, 1% hits; AID 1461, 2008; active = well fitted curve in the direction sought with a large enough effect; inconclusive = small, poorly fitted or top-dose-only effect, or another doubt; inactive = no such curve, though single readings can be large; an effect the other way counts as inactive or inconclusive; note: potency is the fitted concentration of half-maximal effect; % is set by controls: 0 for no effect and ±100 for the full control effect; nearly all actives have a fitted effect of over 50% in size
CASP1 inh CRC – Confirmation Concentration-Response Assay for Allosteric/Competitive Inhibitors of Caspase-1 | shares compounds with Coupling enz | purified caspase-1, fluorogenic substrate cleavage | Potency, µM (highest dose often 57.5 µM), for inactives: top-dose activity change, negative = inhibition, hits mostly inhibitors | 60 compounds, 20% hits | AID 896, 2007
CASP7 inh CRC – Confirmation Concentration-Response Assay for Allosteric/Competitive Inhibitors of Caspase-7; shares compounds with Coupling enz; recombinant caspase-7, fluorogenic substrate cleavage; Potency, µM (doses to about 57.5 µM), for inactives: at the top dose activity change, negative = inhibition, most hits filed as inhibitors; 60 tested, under 10 active; AID 897, 2007; active = well fitted inhibition curve with a large enough effect in the main read-out, with a control signal flat, not every such curve was filed as active; inconclusive = small, poorly fitted or top-dose-only effect, or a change in a side signal; inactive = no such curve, though single readings can be large or run the other way
Casp7 cysteine – Concentration-Response Counterscreen for Redox Active Inhibitors of Caspase-7: Cysteine; Potency, µM (highest dose often 57.5 µM), for inactives: top-dose activity change, negative = inhibition, usual class: inhibitors; caspase-7 enzyme with cysteine, fluorogenic substrate, redox counterscreen; shares compounds with Coupling enz; 60 tested, under 10 active
Casp1 cysteine – Concentration-Response Counterscreen for Redox Active Inhibitors of Caspase-1: Cysteine; shares compounds with Coupling enz; recombinant caspase-1, fluorogenic substrate, cysteine buffer; Potency, µM (titrated, usually from 57.5 µM), without a hit: at the top dose activity change, negative = inhibition, actives largely listed as inhibitors; 60 tested, under 10 active; AID 929, 2007
* hit, by the source's call; ? = inconclusive; / = no result shown; [ ] = another dose, or the depositor's remark. Compounds with a hit are over-represented: about 1% of the library has one in this group of screens. Unless noted, calls come from the whole dose curve; as a rule, active = well fitted inhibition curve with a large enough effect in the main read-out, with a control signal flat; inconclusive = small, poorly fitted or top-dose-only effect, or a change in a side signal; inactive = no such curve, though single readings can be large or run the other way.

SMILES	TSHR antagonist	TRb SRC2 PPI	TCR activator	TexasRed fluor	Coupling enz	NPSR antagonist	others
N#C/C(=C\c1ccc(O)c(O)c1)C(N)=S	/	7%	/	-15%	-64*	/
CCn1nc(-c2cccs2)nc2c(=O)n(C)c(=O)nc1-2	-29	?	-2%	-6%	-69*	2.5µM*	CASP1 inh CRC=0.32µM*;CASP7 inh CRC=0.63µM*;Casp7 cysteine=-11%;Casp1 cysteine=-4%
O=C(O)c1cccc(Cl)c1	/	1%	/	0%	/	/
CCOP(=O)(OCC)Oc1ccc2c(C)c(Cl)c(=O)oc2c1	/	-3%[201 µM]	/	-4%[201 µM]	/	/
CC/C(=C(\c1ccc(O)cc1)c1ccc(OCCN(C)C)cc1)c1ccccc1	6	-6%[201 µM]	1%	-5%[201 µM]	-2	10µM*
COc1ccc(C2=NCC(=S)Nc3ccc(Cl)cc32)cc1OC	/	/	-2%	/	/	/
O=C(O)c1cc[c]([Hg][Cl])cc1	-29	2%	3%	-5%	/	-1%[46.1 µM]	CASP1 inh CRC=10µM*;CASP7 inh CRC=-14%;Casp7 cysteine=-25%;Casp1 cysteine=2.5µM*
Nc1c(C(=O)OC2CCCCC2)c2nc3ccccc3nc2n1CC1CCCO1 (centres undefined)	-12	3%	-7%	-7%	-5	?
O=C1C=CC(=O)c2c(O)cccc21	/	?	/	8.9µM*[quencher]	-26	/
